USP8 inh: inhibitors of human USP8 deubiquitinase. purified USP8, Ub-rhodamine cleavage fluorescence, 30 min. inhibition, % at 20 µM. hit rate 4.2% among 47,000
USP10 inh: inhibitors of human USP10 deubiquitinase; inhibition, % at 20 µM; hit rate 1.1% among 47,000; purified USP10, Ub-rhodamine fluorescence, 60 min
USP30 block: inhibitors of human USP30 deubiquitinase; inhibition, % at 25 µM; Ubiquitin carboxyl-terminal hydrolase 30 (Homo sapiens), Q70CQ3; purified USP30, Ub-rhodamine cleavage fluorescence; hit rate 5.3% among 47,000
Target sequence (Q70CQ3 whole entry, looked up): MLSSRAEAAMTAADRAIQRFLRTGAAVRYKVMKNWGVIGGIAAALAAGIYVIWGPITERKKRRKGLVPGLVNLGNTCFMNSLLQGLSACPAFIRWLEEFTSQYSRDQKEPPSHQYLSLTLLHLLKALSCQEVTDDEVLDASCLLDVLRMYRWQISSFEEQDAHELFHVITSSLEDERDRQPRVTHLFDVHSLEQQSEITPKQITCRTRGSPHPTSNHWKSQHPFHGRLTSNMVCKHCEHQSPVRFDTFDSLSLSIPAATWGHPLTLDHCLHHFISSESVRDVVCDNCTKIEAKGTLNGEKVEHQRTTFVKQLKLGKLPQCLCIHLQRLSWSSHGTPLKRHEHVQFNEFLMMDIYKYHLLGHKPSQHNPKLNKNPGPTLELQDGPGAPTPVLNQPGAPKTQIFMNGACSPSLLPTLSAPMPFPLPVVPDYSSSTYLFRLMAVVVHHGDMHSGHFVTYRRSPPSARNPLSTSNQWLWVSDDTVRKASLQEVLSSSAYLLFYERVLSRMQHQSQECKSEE
USP17 inh: inhibitors of human USP17 deubiquitinase; inhibition, % at 50 µM; hit rate 6.5% among 47,000; Ubiquitin carboxyl-terminal hydrolase 17-like protein 5 (Homo sapiens), A8MUK1; purified USP17, Ub-rhodamine cleavage fluorescence, 3 h; AID 1645855, 2021
USP28 inh: inhibitors of human USP28 deubiquitinase | Ubiquitin carboxyl-terminal hydrolase 28 (Homo sapiens), Q96RU2 | purified USP28, Ub-rhodamine cleavage fluorescence, 30 min | inhibition, % at 25 µM | hit rate 3% among 47,000 | AID 1645857, 2021
* hit, by the source's call. An excerpt weighted towards active compounds, which were near 13% of everything screened. No stated cut-off is given here; in the data, active means inhibition above about 30%; inactive means the rest.

`c1ccc(-c2n[nH]c(C3CCCN3C3CCOCC3)n2)cc1` (stereo unspecified) gave USP8 inh -3, USP10 inh -3, USP30 block -33, USP17 inh -7 and USP28 inh -9.
For Cn1c2ccccc2c(=O)c2c(=O)n(-c3cccc(Cl)c3)c(-c3cccs3)nc21 the results were USP8 inh 94*, USP10 inh 63*, USP30 block -146, USP17 inh 30* and USP28 inh -21.
For C[C@@H](c1ccccc1)N1C(=O)N[C@@H](CCC(=O)Nc2ccc3c(c2)OCO3)C1=O the results were USP8 inh 52*, USP10 inh 1, USP30 block -6, USP17 inh 22 and USP28 inh 0.
Screening O=C(CCCn1c(=O)c2sccc2n(Cc2ccc(F)cc2)c1=O)NCc1ccco1 returned USP8 inh 33*, USP10 inh 1, USP30 block 23, USP17 inh 29 and USP28 inh 6.
CC1=C(C(=O)Nc2cccnc2)C(c2ccc(O)cc2)n2nc(-c3ccccc3)nc2N1 (stereo unspecified) was read as USP8 inh 6, USP10 inh -3, USP30 block 5, USP17 inh 5 and USP28 inh 15.
COc1ccc(NC(=O)CN2CCN(c3ccc(C(C)=O)cc3)CC2)cc1S(=O)(=O)N1CCCCC1 was read as USP8 inh 6, USP10 inh 1, USP30 block 54*, USP17 inh 36* and USP28 inh 10.
For CC1CCN(S(=O)(=O)N2CCCC(C(=O)Nc3ccccc3F)C2)CC1 (stereo unspecified) the results were USP8 inh 4, USP10 inh -6, USP30 block -33, USP17 inh -7 and USP28 inh -10.
`Cc1cccc(NC(=O)CC2C(=O)Nc3nc(-c4ccccc4)nn32)c1` (stereo unspecified) gave USP8 inh 19, USP10 inh 9, USP30 block 31*, USP17 inh 16 and USP28 inh 14.
For CCOC(=O)c1cccc(N2Cc3cccc(OC)c3OCC2=O)c1 the results were USP8 inh 0, USP10 inh -1, USP30 block -48, USP17 inh -8 and USP28 inh -1.
Cc1ccc(NC(=O)c2nc3c(s2)CCCN3C(=O)C2CC2)cn1 was read as USP8 inh 0, USP10 inh 3, USP30 block 6, USP17 inh 10 and USP28 inh 7.
For COc1cccc(-n2ccn3cc(-c4ccc5c(c4)OCO5)nc3c2=O)c1 the results were USP8 inh -2, USP10 inh -9, USP30 block -405 and USP28 inh -76.
`O=C(CSc1nc2cc(S(=O)(=O)Nc3cccc(Cl)c3)ccc2o1)NC1CC1` gave USP8 inh -76, USP10 inh 9, USP30 block -9, USP17 inh -10 and USP28 inh -6.
O=C(CCCC(=O)c1ccccc1)Nc1ccc(O)cc1 was read as USP8 inh 35*, USP10 inh 0, USP30 block -9, USP17 inh 12 and USP28 inh 13.
`N#Cc1cc(C(=O)c2ccc(Cl)cc2)c[nH]1` gave USP8 inh -6, USP10 inh -3, USP30 block 29, USP17 inh 51* and USP28 inh 28.
Screening Cc1cc(O)cc(C)c1C#N returned USP8 inh -201, USP10 inh 1, USP30 block 10, USP17 inh -16 and USP28 inh 5.
Cc1cc(O)cc2oc3cc(O)cc(O)c3c(=O)c12 was read as USP8 inh -23, USP10 inh -1, USP30 block -8, USP17 inh -53 and USP28 inh 13.
For CCOc1ccc(-c2nc(CN3C(=O)NC4(CCCC4)C3=O)cs2)cc1 the results were USP8 inh -3, USP10 inh -4, USP30 block -30, USP17 inh 12 and USP28 inh -10.
Screening COc1ccc(NC(=O)c2ccc(N3C(=O)N4CCc5c([nH]c6ccc(OC)cc56)[C@@]4(C)C3=O)cc2)cc1 returned USP8 inh 31*, USP10 inh 2, USP30 block 18, USP17 inh 23 and USP28 inh 17.
For COc1cc(CNc2ccc(C(=O)O)cc2)ccc1OCc1ccccc1Cl the results were USP8 inh -25, USP10 inh 7, USP30 block 3, USP17 inh 10 and USP28 inh 8.
For O=C(CCCc1c[nH]c2ccccc12)Nc1ccc2c(c1)OCCO2 the results were USP8 inh 6, USP10 inh 2, USP30 block -20, USP17 inh -35 and USP28 inh 75*.
For O=C(Nc1cccc(F)c1)Nc1ccccc1SCc1cc(=O)n2ccccc2n1 the results were USP8 inh 0, USP10 inh 4, USP30 block -12, USP17 inh -5 and USP28 inh -1.
Screening CN(C)C(=O)CSc1nnc(-c2ccccc2O)n1Cc1ccccc1 returned USP8 inh 18, USP10 inh 1, USP30 block 11, USP17 inh 10 and USP28 inh 1.
Screening O=C(NC1CCS(=O)(=O)C1)c1ccc(N2CCOc3ccc(Cl)cc32)s1 (stereo unspecified) returned USP8 inh -8, USP10 inh -4, USP30 block 1, USP17 inh 40* and USP28 inh 6.
Screening COc1ccc(NC(=O)Cn2c(=O)n(CC(=O)NCc3ccc(C)cc3)c(=O)c3sccc32)cc1OC returned USP8 inh 1, USP10 inh 13, USP30 block 75*, USP17 inh 71* and USP28 inh 70*.
For CCOc1ccc(NC(=O)CSc2cc(=O)n(C)c3cc(Cl)ccc23)cc1 the results were USP8 inh 0, USP10 inh 0, USP30 block 18, USP17 inh 47* and USP28 inh 2.
`Cc1cc(NC(=O)Cn2c(=O)n(CCc3ccccc3)c(=O)c3ccccc32)n[nH]1` gave USP8 inh 10, USP10 inh 8, USP30 block 6, USP17 inh 25 and USP28 inh 0.
CC(C)(C)Cc1nnc(-c2cnc3onc(C4CCCC4)c3c2)o1 was read as USP8 inh 35*, USP10 inh 1, USP30 block -36, USP17 inh 7 and USP28 inh 6.
COc1ccc(C)cc1NC(=O)C(OC(=O)c1cc(S(=O)(=O)N2CCOCC2)ccc1C)c1ccccc1 (stereo unspecified) was read as USP8 inh -23, USP10 inh -2, USP30 block -22, USP17 inh -20 and USP28 inh -12.
Screening Cc1cccc(C(=O)N2CCc3cc(-c4csc(NC(=O)CNc5ccccc5)n4)ccc32)c1 returned USP8 inh 30, USP10 inh 8, USP30 block -40, USP17 inh 31* and USP28 inh -11.
For O=C(C1CCN(c2nc3ccc(-c4cccnc4)nc3s2)CC1)N1CCCC1 the results were USP8 inh -4, USP10 inh -1, USP30 block -2, USP17 inh -2 and USP28 inh -4.

Assay outcomes (PubChem BioAssay)
